# Source: the supplement of paper PMC6555819
# How the values were obtained:
# Assay in all cases: PBM binding z-score (relative to random genomic background probes); higher = stronger binding; sequences stand for … in GC…GCGATTGACAGCGTAGAATGAAGG
# [1] = system: PPARg:RXRa DBDmut IVT, anti-RXR (DBD mutation: RXRa K156A/R161A, NR concentration 270 nM, RXRa partner concentration 90 nM)
# Outline: (§1)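 Random background probes are the reference for binding z-scores. These scores derive from regression-normalized fluorescence on custom Agilent 4×180K protein-binding microarrays incubated 1 h with ligand-free nuclear receptor dimers. Binding was detected with antibodies against each partner (one per run).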
# [2] = system: PPARg:RXRa IVT, anti-PPARg (NR concentration 270 nM, RXRa partner concentration 90 nM)
# Outline: as §1
# [3] = system: PPARg DBDmut:RXRa IVT, anti-PPARg (DBD mutation: PPARg1 K132A/R137A, NR concentration 270 nM, RXRa partner concentration 90 nM)
# Outline: as §1
# [4] = system: PPARg DBDmut IVT, anti-PPARg (DBD mutation: PPARg1 K132A/R137A, NR concentration 270 nM)
# Outline: as §1
# [5] = system: PPARg homodimer (NR concentration 180 nM)
# Outline: as §1
# [6] = system: PXR:RXRa (NR concentration 270 nM, RXRa partner concentration 90 nM)
# Outline: as §1
# [7] = system: PXR homodimer (NR concentration 270 nM)
# Outline: as §1
# [8] = system: RARa:RXR (NR concentration 270 nM, RXRa partner concentration 90 nM)
# Outline: as §1
# [9] = system: RARa homodimer (NR concentration 270 nM)
# Outline: as §1
# [10] = system: RARb:RXRa (NR concentration 270 nM, RXRa partner concentration 90 nM)
# Outline: as §1
# [11] = system: RARb homodimer (NR concentration 270 nM)
# Outline: as §1
# [12] = system: RARg:RXRa (NR concentration 270 nM, RXRa partner concentration 90 nM)
# Outline: as §1
# [13] = system: RARg homodimer (NR concentration 270 nM)
# Outline: as §1
# [14] = system: RXRa DBDmut IVT, anti-RXR (DBD mutation: RXRa K156A/R161A, NR concentration 90 nM)
# Outline: as §1
# [15] = system: RXRa homodimer (NR concentration 180 nM)
# Outline: as §1
# [16] = system: THRa:RXRa (NR concentration 90 nM, RXRa partner concentration 90 nM)
# Outline: as §1
# [17] = system: THRa homodimer (NR concentration 90 nM)
# Outline: as §1
# [18] = system: VDR homodimer (NR concentration 270 nM)
# Outline: as §1
Sequence,PBM binding z-score [1],PBM binding z-score [2],PBM binding z-score [3],PBM binding z-score [4],PBM binding z-score [5],PBM binding z-score [6],PBM binding z-score [7],PBM binding z-score [8],PBM binding z-score [9],PBM binding z-score [10],PBM binding z-score [11],PBM binding z-score [12],PBM binding z-score [13],PBM binding z-score [14],PBM binding z-score [15],PBM binding z-score [16],PBM binding z-score [17],PBM binding z-score [18]
TCTAGGAGGCCAGAGGGTCACTCAAGAGGTACGG,1.84,1.03,-0.0331,-0.364,0.662,1.42,-0.35,2.08,-0.215,2.58,3.01,3.09,2.32,0.451,2.66,1.7,0.0241,0.313
CGTCCAAGGTCAAGTTCAGTGAAAGAGACTCGAA,2.98,3.88,1.06,-0.344,3.64,5.19,3.9,5.39,2.56,5.66,4.68,6.6,7.17,4.31,6.26,3.99,2.87,4.75
GCTCGGAGTACAAGGTCAGAGCTTTGTCCGTAGA,0.542,0.648,-1.36,-1.01,1.73,1.67,-0.101,2.14,-0.729,3.07,2.65,2.42,2.48,1.1,2.11,2.63,1.23,0.858
CCTACTGGGGCATCAGGTCATTGATATCAACGTT,5.37,6.32,1.29,0.377,2.41,1.8,0.7,2.41,0.207,2.36,2.89,2.6,2.39,0.331,1.87,3.19,2.71,2.06
CCTCGGAGGACAGAAAGTCAGAGCTGTCCGCTTT,-0.616,-1.05,-1.75,-1.4,-0.952,-0.859,-0.619,-0.54,-0.769,0.221,-0.167,-0.265,0.0547,-0.146,-0.788,-0.441,-0.747,-0.657
CCTACTGGGCCATCAGGTCATTGAGATCAACGTT,4.42,4.78,0.317,0.581,1.13,2.08,2.14,2.31,-0.158,2.22,2.68,2.15,2.06,0.124,1.43,3.28,2.88,1.89
ATACCAAGGTGATCGTGAGGTCGTTGGTACTAAC,0.259,1.28,-0.235,-0.0791,0.658,2.89,0.856,2.43,-0.116,1.43,1.55,2.1,0.722,0.424,1.5,3.39,2.22,2.96
ACTCGGAGGACAAAGGTCAGCGCTACGCCAGTGA,0.977,3.82,0.281,-0.509,4.7,3.99,0.485,5.21,1.94,4.73,4.95,6.38,5.4,1.36,5.69,3.54,0.928,1.34
ATCGAAAGGTCGAGGTGAGTATGGAGAAAGGGAA,0.289,2.45,0.568,0.731,1.64,2.3,0.205,2.72,0.528,3.95,2.76,4.21,4.51,0.698,4.17,2.84,0.743,0.435
CGTCCAAGGTCAGAGGTCAGTGAAGAGATGACGG,2.44,4.65,0.388,-0.499,3.51,5.72,1.13,7.11,0.938,5.55,5.38,7.02,7.05,2.66,7.78,4.58,2.42,2.61
TCTAGTTGGTCACGGAGGTGACACACGACGGGTA,2.02,3.37,1.22,0.542,1.15,0.71,-0.119,0.781,0.338,1.82,1.71,1.6,1.86,0.0966,1.37,1.47,0.665,0.176
TAGCCTACGTCATGCGGGCCAGTATAGTGTCGGC,-0.258,-0.361,-0.565,-0.82,-1.11,-0.921,-1.11,-0.886,-1.36,-0.527,-0.71,-0.452,-0.536,-0.98,-0.341,-1.7,-0.856,-1.16
GCAGACAGGTGAAACGCAGGTAAATCAGGGTGGC,0.287,0.429,-0.773,-1.02,-0.379,-0.152,-0.443,0.514,-0.404,0.472,0.00843,0.816,-0.0582,-0.477,0.544,1.23,-0.537,-0.336
GCTTGTAGATCAAGTTTAAGAAAGACTAAGCTAA,0.956,0.313,0.0425,0.223,-0.136,0.206,0.211,0.203,-0.548,-0.0982,-0.242,-0.195,-0.0872,0.649,-0.236,-0.0932,-0.618,0.27
TCATATAGGTAATACATGTGAAAGTCGGCATCTA,3.84,2.56,1.65,1.42,0.451,0.682,0.0389,1.03,0.882,0.439,-0.0768,0.625,0.544,1.57,1.14,0.246,-0.0874,0.128
